# Experimental data reported in the supplement of paper PMC10681739.
# Tests used:
# ETS1 [1] = molecular target: T1, ETS1 (UniProt P14921); test: ETS1 binding intensity (PBM fluorescence), ETS1 alone (arbitrary fluorescence units); higher = stronger binding; settings: ETS1 concentration 1 nM; RUNX1 concentration 0 nM
# T1 sequence: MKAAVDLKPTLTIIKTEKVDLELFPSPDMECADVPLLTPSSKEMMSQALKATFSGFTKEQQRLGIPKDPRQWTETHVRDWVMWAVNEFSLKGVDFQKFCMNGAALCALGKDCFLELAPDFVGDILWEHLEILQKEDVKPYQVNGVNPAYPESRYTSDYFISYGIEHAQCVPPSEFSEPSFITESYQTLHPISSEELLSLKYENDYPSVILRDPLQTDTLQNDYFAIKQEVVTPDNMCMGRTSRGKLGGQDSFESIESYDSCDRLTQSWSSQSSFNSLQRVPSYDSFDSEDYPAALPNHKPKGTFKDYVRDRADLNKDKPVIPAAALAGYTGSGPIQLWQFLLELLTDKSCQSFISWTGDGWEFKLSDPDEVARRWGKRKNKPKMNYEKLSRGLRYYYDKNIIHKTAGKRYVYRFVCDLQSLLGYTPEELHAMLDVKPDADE
# ETS1 [2] = molecular target: T1, ETS1; test: ETS1 binding intensity (PBM fluorescence) in presence of RUNX1, normalised to ETS1-only experiment (arbitrary fluorescence units); higher = stronger binding; settings: ETS1 concentration 1 nM; RUNX1 concentration 25 nM
# RUNX1 [3] = molecular target: RUNX1 (UniProt Q01196); test: RUNX1 binding intensity (PBM fluorescence) in presence of ETS1, normalised to RUNX1-only experiment (arbitrary fluorescence units); higher = stronger binding; settings: RUNX1 concentration 2 nM; ETS1 concentration 25 nM
# Method: (§1)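 Cooperative gcPBM on 36-bp genomic probes with neighbouring ETS1 and RUNX1 sites. Recombinant human RUNX1 (2 nM) was incubated alone or with ETS1 (25 nM) and detected with anti-RUNX1 antibody plus Alexa488 secondary. Values are medians over 4 replicate spots; the RUNX1+ETS1 data were normalised to the RUNX1-only data. The probes sit in constant array flanks that are not printed.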
# RUNX1 [4] = molecular target: RUNX1 (UniProt Q01196); test: RUNX1 binding intensity (PBM fluorescence), RUNX1 alone (arbitrary fluorescence units); higher = stronger binding; settings: RUNX1 concentration 2 nM; ETS1 concentration 0 nM
# Method: as §1
# 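Throughout, for RUNX1 binding intensity (PBM fluorescence) in presence of ETS1, normalised to RUNX1-only experiment: Full-length recombinant human ETS1 or RUNX1 bound to double-stranded 36-bp genomic probes on microarrays, detected by protein-specific primary antibody and Alexa488 secondary, spot fluorescence as median of four replicate spots.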
# 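Throughout, for RUNX1 binding intensity (PBM fluorescence), RUNX1 alone: Full-length recombinant human RUNX1 bound to double-stranded 36-bp genomic probes on a high-density microarray, scored as Alexa488 fluorescence per spot via anti-RUNX1 antibody, median of four replicate spots.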
# RUNX1, sequence (Q01196 whole entry): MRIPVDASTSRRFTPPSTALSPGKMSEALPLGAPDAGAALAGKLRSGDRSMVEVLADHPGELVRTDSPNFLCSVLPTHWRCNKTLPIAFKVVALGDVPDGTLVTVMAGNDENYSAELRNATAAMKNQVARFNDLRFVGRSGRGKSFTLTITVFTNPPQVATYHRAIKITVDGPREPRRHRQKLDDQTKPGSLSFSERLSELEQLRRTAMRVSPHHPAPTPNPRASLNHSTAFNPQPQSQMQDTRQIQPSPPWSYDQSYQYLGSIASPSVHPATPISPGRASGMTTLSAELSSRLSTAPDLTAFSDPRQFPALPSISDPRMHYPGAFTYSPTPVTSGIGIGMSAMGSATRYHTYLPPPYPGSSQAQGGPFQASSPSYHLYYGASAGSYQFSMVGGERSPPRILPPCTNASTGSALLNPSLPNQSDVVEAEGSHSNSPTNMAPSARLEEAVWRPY
Sequence,ETS1 binding intensity (ETS1 [1]),ETS1 binding intensity (ETS1 [2]),RUNX1 binding intensity (RUNX1 [3]),RUNX1 binding intensity (RUNX1 [4])
TTGGTCAGGATGTGGCTGAAGAAGCCACAAGAAAAA,796,943,1130,–
AGGGTTGGGGAGGATGTTGTGGTTATTATTGACATA,845,4990,2840,–
TGAGAGTAAAAAGGATGTGGTTTCCTTTCATTTTTT,1580,6790,2430,–
TACAACTTGCAACGGAAACCACTTCAGGTTCATTAC,1320,1280,866,–
AACAGCTTCCGGCACGGGGGCTGTGGTTGTGTTGGA,670,1130,1530,–
TGGGCTTTGCAGGAAGCTGTGGTTCACCTACAGCCT,1160,2110,866,–
AAACCAGAGAGGAAGTGGCACCACATGGCCAGACTG,2030,2150,1140,–
GCGAGCACTTCCGGTGTGTGAGCCTGCGGTTGCTAC,7480,22400,3050,–
AACCTAGAAAAGGAAGCTGCGGTTTTTCAGGGTATG,697,6430,12300,–
TCTCTTCCGTTCTCTGGTAGCTTTGTGGTAGCTTTG,369,534,2710,–
GGGAACTCACACCGGAAACCACAGAACCAAGAGTGG,7140,16300,6540,–
CCCCACCCAGACAGGAAACTGTGGCTTCTATCAGAT,3020,4660,1550,–
GGGCAGGAAGGAAGAGGGCTCCTCCCCACAAGCTCT,437,492,862,–
CCTACACTTCCCAGAGAACCTAGCGGTTACGCCAAC,401,505,1560,–
TCTGGGGGAGGGGAAGGATGTGGTTTGCAGAGCGGA,873,5630,1470,–
GAAATCACATCCTTTTGCAAAACCACAGGTGTTTTG,409,1500,3340,–
CAGCCGACTTCCGGGGTGGGGCTTGCTGCCGCAGAG,1760,1780,1730,–
GAACTTCCGGGACCACGTGACGTAGAACCACAACAA,587,1100,1690,–
ACTAGAAGCGGAAGTAGTTGTGGGCGCCTTTGCAAC,5720,7470,1410,–
CACTTCCCCCAGCCTCTCTTTTTAATACCACAATAG,634,876,3290,–
CTCCAGGGACAACCCGGAAACCACATTGCCCAGCGT,2230,6990,1500,–
TTCAGAAAAAAAGGAAGTGGTAAATTCTTGCTGATT,1890,3620,1500,–
CAGCTGCTGACAGGAAAACCACAGTGGAAGGGGAAG,848,1550,1050,–
CGTCACTTCCCACGCGACTGCCTGCGGGAAACATGG,550,704,1680,–
GCTCTTCACTTCCTGTGGCTCCCGCAGCGGCCGCCG,1920,1560,2460,–
TTACCATCGCCCTTCCTGTGGGCTGGGAGGCCAGGT,468,373,1060,–

Sequence,ETS1 binding intensity (ETS1 [1]),ETS1 binding intensity (ETS1 [2]),RUNX1 binding intensity (RUNX1 [3]),RUNX1 binding intensity (RUNX1 [4])
TGACGGCAGGCAGGATGTGGTGAGACAAATCCACTC,4070,8840,2660,–
ACCCCAAGCCCAGGATGTGGTTTGGCCACTATTGAG,727,4450,2030,–
AGATTAGATGCAGGATGTGGTATACAAAGGCACGTT,2530,7140,1820,–
GACTCCCTCAGCGGATGCGGGTGCTGCTGCTGCTGC,1290,1400,1250,–
GCACCGTCTACCCGGAAGTTGTGGGCTGGGAGGGAT,5610,9990,1430,–
GTGGTCTCTGCCACTTCCTGTGGTGTAAACAGTCTC,2680,3730,2890,–
GCGGGGACCCGGATGTGTGTGGTGGCGGCGGCCGAA,3040,3350,1220,–
CTTAGTGGGGCAGGATGTGGTCAGGGAAGCTGATCT,4440,29900,7670,–
GAGAGGAGGATGTTGTCAGATACCCACAAATGAGAA,566,621,889,–
AGCTTGCCGGAAGCTGGTTGTTCGCTGCGGCGACCA,4100,4380,1220,–
GGCAGCAAGAAAGGAAATAGTGTGGTTGGGTGGAGA,1050,1640,1010,–
CACCCTGCCACTTCCCTAAACTCCCCGCACAGGCCG,–,–,2140,1640
GCTAACGGAACCAGCACGCGGCCACCGCAGGAACCT,–,–,869,853
TTAGAGCTGACATCCTTGCGGTCCACAGCCTCCAAA,–,–,1090,961
GCTGTCCGTTTCCGAGATGTTAATGCGGGGTCTTGC,–,–,1070,866
TACCTAGACCCTTTCCGCCCTTACCGCGGCCAGACA,–,–,1410,1210
GGCGCTAGGCTTCCGGATCGCGGTGGGCGGAGTTCA,–,–,1230,678
CCTGAAGCTCATGCGGAAAACCCACAAAGGGGTGCC,–,–,828,932
GCCAACAGGAAGCTGGAAGCCAACCGCACTGTGTGC,–,–,1670,899
CAACCCAAGGGGATGTGCTCACTGCGGTGAGGAGGC,–,–,893,806
TCCACAGCCGGTTCCGGCCGGTTCCCACAAGCCCCT,–,–,1130,844
CGGCGCCTTCCGCAGAGGGACTGCGGCTTTCTGCGC,–,–,1390,946
AATTGAGACAGGAAATGTTGGTTTGTGGTCAGGCAC,–,–,3130,1170
GGGTGAGTATTTCCTCCTGCGGTGGGTCGGCATGTA,–,–,1570,796
CCATTTCCCGCCTACCGACCTGCTGCACCGCACGGA,–,–,3390,1430
TTATGCCTCAGGATGAACGAACCTCAAACACCCAGG,–,–,858,904

Sequence,ETS1 binding intensity (ETS1 [1]),ETS1 binding intensity (ETS1 [2]),RUNX1 binding intensity (RUNX1 [3]),RUNX1 binding intensity (RUNX1 [4])
AGCTAGGACAGGATGTGAAAACCACACTGACAAAGT,–,–,3510,919
CAGAGGACAGGATGCCAACCCCAAAACCGCAGCGAC,–,–,9280,4020
CAGAGGAAGCCCACCCCATAAAAGAACCACAGATAA,–,–,864,1010
TTCATAAAGGAGAGGAAACCTGACCACGACAGAAAG,–,–,754,897
AGTTTCCTGAACTCAGAGCACAGTTGTGGTGCAGAA,–,–,1270,743
CCAGTGCAGAAACATCCCTCCTGCCGCAGCTTTGTC,–,–,896,1020
CAGTTTATCCTGTGAGAGCCTTGTGGTTCCTACTAA,–,–,859,773
AGGCCAGACGCCTTCCGTGGTTTACGGTGAGGGTGG,–,–,799,884
TGTGTATGAGAACGGATATAGGTGGTTTTATAAGGA,–,–,941,756
CTGAGACATCCTGATAATTCTGTGGGTTACCCCAAA,–,–,1280,728
GTTCATCCAGGAAACCCCAACCCAGTGCCGCAGTAT,–,–,1080,895
TTACCCCAGGAAAAGCCTCCTCACCGCAGTGACCAG,–,–,905,998
AGACTCCATCCGCCATGTTGGATGCCGCAGATTCGC,–,–,1050,813
CTTTGTTACTTTGGGGAAATGTGGTTCTGCGCCACC,–,–,927,1110
AGCTCCACCGGAAACGGCCTGGCCGCAGCCAATCAG,–,–,2450,806
CTCAGGTTATCTAGGAAATCTACCGCACGCTAAAGT,–,–,793,858
ATTGCTTCCGACGCTACTCCTGCCGGGTCACCACAG,–,–,1020,785
CAGACACCAACGCTCGGAAACCGCCAGACACCAAGG,–,–,888,1030
GGGGGAGCAAGCGCCTTCCGCGGTCGCTGGGGGGAG,–,–,812,939
TGAGTTTTGTTTCCGATTCACCACAGAAGATACTTT,–,–,2560,2230
CGGGGTTTCCTGGTGGCTGCGAGCGGTGGGGACGGC,–,–,1140,728
GCAGGCGGAGCTTGAGGAAACCGCAGATAAGTTTTT,–,–,10200,9080
GGCAGCCGATGCATCCTGCGGTGTGTGGCCCTCAGA,–,–,1040,787
GAAACGTCACCCAGAGGAAACCCACAAGGGGCGTGG,–,–,836,875
ATTTTAGCATTTTCCTGCTCGGAGACCACATGTTTG,–,–,1220,1170
CAAGGAGGCTTCCTGCGTGGGGCCGCAGAGCGAGTC,–,–,869,658
